Bioassay records (PubChem)
Rows were chosen to be rich in hits. Some 0.86% of all compounds tested hit in one or more screens of this group.
CDC25B CDK2 inh = human CDC25B-CDK2/CyclinA binding inhibition; z-score (no concentration beside the values); actives 0.72% (n = 94,000); HTRF CDC25B-CDK2/CyclinA binding, anti-His/anti-Flag; hits give high values; in the data active means z-score above about 3.2
HIV TAR-Tat = HIV-1 TAR-Tat binding disruption. HIV-1 TAR RNA, Tat peptide displacement FRET; hits give high values. actives 0.6% (n = 100,000). z-score (no concentration beside the values); active means z-score of 3 or more in at least 2 runs
* hit, by the source's call; nt = no result shown.

SMILES	CDC25B CDK2 inh	HIV TAR-Tat
O=C(NCCN1CCN(c2ccccc2)CC1)Nc1ccc(F)cc1F	-2	7.7*
CN(C)S(=O)(=O)N(CC(=O)N1CCc2ccccc2C1)c1ccccc1	-1.7	11*
O=C(O)CN1C(=O)/C(=C\c2cc([N+](=O)[O-])cc(Br)c2O)SC1=S	-2.5	nt
COC(=O)C1=C(C)NC2=C(C(=O)CCC2)C1c1ccc(O)cc1 (configuration not stated)	-0.32	0.47
O=C(O)/C=C/C(=O)Nc1ccc(C(F)(F)F)cc1NC(=O)/C=C/C(=O)O	-0.58	nt
NNc1nc2ccccc2[nH]c1=S	5.5*	nt
O=C(Cn1nc2c(cc1=O)CCCC2)Nc1ccc(Cl)cc1	nt	1.3
CN(CC(=O)N1CCc2ccccc2C1)S(=O)(=O)c1ccc2c(c1)CCCC(=O)N2	nt	0
CCN(CC)c1nc(Nc2ccc(C)cc2C)c2cnn(C)c2n1	nt	1.2
Cn1c(=O)c2c(-c3ccccc3Cl)n(-c3ccc(Cl)cc3)cc2n(C)c1=O	-0.43	-0.16
CSc1ccc(CCNC(=O)Nc2ccc3snnc3c2)cc1	0.6	2.1
O=c1nc(/C=C/c2ccc(O)c(O)c2)oc2ccccc12	-0.52	18*
O=C(CSc1nc2ccccc2c(=O)[nH]1)Nc1cccc(Cl)c1	nt	1.8
Oc1ccccc1Nc1nc(NCc2ccco2)c2ccccc2n1	-1.2	8.7
CCOC(=O)c1c(C)[nH]c(C)c1S(=O)(=O)Nc1cc(OC)ccc1OC	nt	0.88
O=c1c2c(nc3cc(-c4ccccc4)[nH]n13)CCCC2	1	nt
O=C(Nc1ccc2nc3c4ccccc4c4ccccc4c3nc2c1)N(CCO)c1ccccc1	-2	nt
COc1cccc2c1Oc1[nH]c(-c3ccccc3F)nc(=S)c1C2	-0.72	-0.18
CN1C2=C(C(=O)CC(C)(C)C2)C(c2cccs2)C2=C1CC(C)(C)CC2=O	16*	nt
O=c1c2c(nc3cc(-c4ccco4)[nH]n13)CSC2	19*	nt
Cc1nc2ccc(-c3nc4ccc(N)cc4[nH]3)cc2[nH]1	5*	nt
CSc1sc(C(=O)Sc2ccc(Cl)cc2)cc1S(=O)(=O)C(C)C	-1.5	nt
COc1ncnc2c1cnn2C	-2.8	nt
CNc1oc(-c2ccc(COc3ccc(Cl)cc3)o2)nc1C#N	-0.98	2.8
COc1ccc(S(=O)(=O)OCC(F)([N+](=O)[O-])[N+](=O)[O-])cc1Br	4.2*	nt
SMILES	CDC25B CDK2 inh	HIV TAR-Tat
CCOc1ccc(/C(O)=C2\C(=O)C(=O)N(Cc3cccnc3)C2c2ccc(C)cc2)c(C)c1 (configuration not stated)	-1.1	0.38
Cc1ccc(-c2[nH]nc3nc(-c4ccc(O)c(O)c4)cc(C(=O)O)c23)cc1	-0.27	20*
COc1cccc(NC(=O)Nc2sc3nc4n(c(=O)c3c2C)CCC(C)CC4)c1 (configuration not stated)	-3	0.79
O=C(O)c1cc(NC(=O)c2ccccc2-c2ccccc2C(=O)O)cc(C(=O)O)c1	-1.2	nt
COc1ccc(NC(=O)Cn2nc3c(cc2=O)CCC3)cc1Cl	0.37	13*
O=[N+]([O-])c1cccc(OCNCCCCCCO)c1	-0.79	nt
COc1ccc(-c2c(N)n[nH]c2C)cc1OC	-2.2	0.76
NC(=O)C1CCN(C(=O)CCc2nc3sc4c(c3c(=O)[nH]2)CCCCC4)CC1	nt	19*
CC1CCc2c(C(=O)NC3CCCc4ccccc43)csc2C1 (configuration not stated)	-1.7	0.7
Cc1oc2ccc(NS(=O)(=O)c3ccc(Cl)cc3)cc2c1C(=O)O	3.9	23*
O=C(Nc1ccc(-n2nncc2-c2ccco2)cc1)c1cnc2n(c1=O)CCS2	nt	7.3*
Cc1occc1-c1nnc(SCC(=O)c2ccc(Cl)cc2)o1	0.95	-2.3
O=S(=O)(CCN(CCCc1ccccc1)S(=O)(=O)c1ccc(Cl)cc1)N1CCNCC1	nt	2
O=c1c(O[C@@H]2O[C@H](CO)[C@H](O)[C@H](O)[C@H]2O)c(-c2ccc(O)c(O)c2)oc2cc(O)cc(O)c12	nt	27*
O=C1Nc2ccccc2/C1=N\N1CCN(Cc2cccc3ccccc23)CC1	-2.1	nt
O=C(Nc1ccc(Br)cc1)c1cccc(-n2cnnc2)n1	nt	0.73
CCc1nnc(NC(=O)c2cc(=O)n3c(nc4ccccc43)s2)s1	nt	3.8*
Cc1cc(=O)n(C(C)C(=O)N2CCN(c3ccccc3)CC2)c2c1c(C)nn2-c1ccccc1 (configuration not stated)	nt	-0.09
Cc1ccc(OCc2cc(=O)n3nc(C)sc3n2)c(C)c1	-1.7	-0.78
O=C(NCC1CCCO1)C1CCN(S(=O)(=O)c2ccc(F)cc2)CC1 (configuration not stated)	-0.35	0.13
Cc1c(C(=O)NCC(c2ccco2)N2CCOCC2)oc2ccc(F)cc12 (configuration not stated)	-0.77	-0.34
COc1ccc(OC)c(CN2CCN(Cc3ccc4c(c3)OCO4)CC2)c1	-0.45	0.34
COc1cc(C)c2c(c1C=O)Oc1c(c(C)c(O)c3c1C(O)OC3=O)OC2=O (configuration not stated)	nt	0.93
